Source: PubChem (National Center for Advancing Translational Sciences (NCATS))
FEN1 inh: blocks human flap endonuclease 1. P39748. Recombinant FEN1 flap cleavage, fluorescence, 15 min. Potency, µM (titrated, usually from 114 µM), usual class: inhibitors. hit rate 0.35% among 390,000. AID 588795; further: nearly all actives have a fitted effect of over 65% in size
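Steps: FEN1 (10 nM) dispensed; compound added by pin tool; 15 min at room temperature; substrate added to 50 nM final; reads at 0 min and 15 min; data normalized and fitted (four-parameter Hill).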
POLI inh: DNA polymerase iota (human) inhibition. Potency, µM (doses to about 115 µM), usual class: inhibitors. AID 588590. Pol iota fluorescent replication assay, 10 min. Q9UNA4. hit rate 1% among 390,000
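Fluorescent replication assay read twice, at 0 min and 10 min after adding 50 nM (final) substrate. Enzyme (10 nM) and compounds were first incubated 15 min at room temperature; enzyme-free buffer wells were negative controls.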
WRN helicase inh: inhibitors of human WRN helicase | WRN helicase unwinding, fluorescent forked duplex, kinetic | Potency, µM (doses to about 114 µM), actives largely listed as inhibitors | hit rate 0.46% among 360,000; further: nearly all actives have a fitted effect of over 55% in size
Target sequence (Q14191 whole entry, looked up): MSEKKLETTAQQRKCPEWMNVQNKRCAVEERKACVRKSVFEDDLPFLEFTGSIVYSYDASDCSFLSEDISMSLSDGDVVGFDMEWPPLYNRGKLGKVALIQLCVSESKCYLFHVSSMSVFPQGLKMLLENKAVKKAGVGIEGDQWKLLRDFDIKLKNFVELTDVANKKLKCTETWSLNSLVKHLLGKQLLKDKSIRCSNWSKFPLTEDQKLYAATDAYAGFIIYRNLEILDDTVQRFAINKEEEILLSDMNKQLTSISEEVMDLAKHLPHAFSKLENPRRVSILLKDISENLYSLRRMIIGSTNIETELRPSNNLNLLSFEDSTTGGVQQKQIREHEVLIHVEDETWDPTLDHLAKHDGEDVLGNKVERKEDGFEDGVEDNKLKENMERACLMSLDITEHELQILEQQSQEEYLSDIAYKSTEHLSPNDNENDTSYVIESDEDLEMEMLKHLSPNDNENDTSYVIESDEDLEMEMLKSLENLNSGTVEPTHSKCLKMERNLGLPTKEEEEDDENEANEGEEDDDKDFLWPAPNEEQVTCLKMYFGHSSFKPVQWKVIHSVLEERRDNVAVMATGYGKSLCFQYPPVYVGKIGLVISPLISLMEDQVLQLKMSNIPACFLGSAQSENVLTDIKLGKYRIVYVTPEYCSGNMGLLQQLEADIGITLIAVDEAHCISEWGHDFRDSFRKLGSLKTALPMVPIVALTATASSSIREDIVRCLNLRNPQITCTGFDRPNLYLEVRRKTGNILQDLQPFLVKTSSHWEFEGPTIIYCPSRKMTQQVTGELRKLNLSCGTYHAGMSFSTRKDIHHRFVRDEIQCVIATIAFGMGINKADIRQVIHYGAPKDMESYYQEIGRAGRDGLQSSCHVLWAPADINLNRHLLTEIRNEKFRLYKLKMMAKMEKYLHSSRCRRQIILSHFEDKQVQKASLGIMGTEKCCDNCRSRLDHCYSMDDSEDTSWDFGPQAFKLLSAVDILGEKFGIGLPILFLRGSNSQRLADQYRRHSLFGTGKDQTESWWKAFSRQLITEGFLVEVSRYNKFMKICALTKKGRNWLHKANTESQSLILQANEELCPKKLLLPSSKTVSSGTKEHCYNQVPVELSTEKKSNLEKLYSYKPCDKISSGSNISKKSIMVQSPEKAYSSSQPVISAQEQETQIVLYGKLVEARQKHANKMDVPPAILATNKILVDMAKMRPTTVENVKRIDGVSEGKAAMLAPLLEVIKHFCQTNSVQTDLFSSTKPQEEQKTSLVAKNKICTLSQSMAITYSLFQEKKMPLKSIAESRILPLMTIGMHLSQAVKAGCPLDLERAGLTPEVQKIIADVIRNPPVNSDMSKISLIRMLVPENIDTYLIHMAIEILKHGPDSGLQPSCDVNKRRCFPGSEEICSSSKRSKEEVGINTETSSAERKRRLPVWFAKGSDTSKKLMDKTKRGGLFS
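Kinetic red-fluorescence monitoring (525/598 nm) tracks WRN helicase activity after 100 nM fluorophore-quencher forked duplex and 2 mM ATP are added to 20 nM enzyme pretreated 15 min at room temperature with compound.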
POLB inh: blocks human DNA polymerase beta activity. Pol beta primer extension/strand displacement, fluorescence kinetic. P06746. hit rate 1.3% among 340,000. AID 485314. Potency, µM (doses to about 114 µM), actives largely listed as inhibitors
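Curves were derived by four-parameter Hill fits of normalized qHTS data. The kinetic fluorescent primer-extension read was taken at 0 and 10 min after 50 nM substrate, following a 15 min room-temperature preincubation of 10 nM enzyme with compounds.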
Pol eta inh-1: inhibitors of human DNA polymerase eta; Potency, µM (top dose mostly 114 µM), hits mostly inhibitors; hit rate 1.2% among 390,000; recombinant Pol eta, fluorescent DNA replication assay
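Fluorescent replication assay: 50 nM final substrate added after a 15 min room-temperature compound preincubation with 10 nM enzyme. Signal taken at 0 min and again at 10 min.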
Pol kappa inh-1: inhibitors of human DNA polymerase kappa; Q9UBT6; purified Pol kappa, fluorescent DNA synthesis assay, 10 min; Potency, µM (highest dose often 107 µM), actives largely listed as inhibitors; hit rate 0.53% among 400,000
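Inhibition of 10 nM Pol kappa is measured by a fluorescent read-out at 0 and 10 min following addition of 50 nM substrate (final), with a 15-min room-temperature compound preincubation.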
GALK inh confirm: galactokinase (human) inhibition, confirmation; shares compounds with Pol eta inh-1; purified GALK, Kinase-Glo ATP depletion luminescence; Potency, µM (highest dose often 115 µM), hits mostly inhibitors; hit rate 70% among 150
GALK redox cs: generates H2O2 by redox cycling, flagging GALK artifacts. Phenol red-HRP H2O2 redox cycling, absorbance 600 nm. hit rate 40% among 150. Potency, µM (titrated, usually from 115 µM), usual class: inhibitors. shares compounds with Pol eta inh-1
HEK293 tox: reduces HEK-293 cell viability in GALK counter-screen; shares compounds with Pol eta inh-1; HEK-293 viability, ATP luminescence (CellTiter-Glo), 24/48 h; Potency, µM (titrated, usually from 46.1 µM), most hits filed as inhibitors; hit rate 10% among 170; AID 2547
Pol kappa inh-2: confirmation of human DNA polymerase kappa inhibitors; Potency, µM, most hits filed as inhibitors; hit rate 76% among 920; shares compounds with Pol eta inh-1; purified Pol-kappa, fluorescent strand-displacement substrate
Pol eta inh-2: confirmation of human DNA polymerase eta inhibitors; Pol eta primer extension, TAMRA/BHQ fluorescence, 10 min; AID 720502; hit rate 64% among 2,600; Potency, µM, usual class: inhibitors; shares compounds with Pol eta inh-1
Each line names hits and unclear results; the compound was inactive in the other large screens (follow-up assays come after a bar, where shown). A selection: hits, their analogues and other compounds. The true share with any hit is near 2.4%. The call rests on the fitted dose curve; in most records, active means well fitted curve in the direction sought with a large enough effect; inconclusive means small, poorly fitted or top-dose-only effect, or another doubt; inactive means no such curve, though single readings can be large; an effect the other way counts as inactive or inconclusive.

O=C(OCc1ccc([N+](=O)[O-])cc1)C1CC(=O)N(CCc2ccccc2)C1 (stereo unspecified)	none (no result: POLB inh)
N[C@H](Cc1cc(I)c(Oc2ccc(O)c(I)c2)c(I)c1)C(=O)O	none (no result: FEN1 inh, POLI inh, WRN helicase inh, POLB inh, Pol eta inh-1)
O=C(COc1cc2oc(=O)cc(-c3ccccc3)c2cc1Cl)NC(Cc1c[nH]c2ccc(O)cc12)C(=O)O (stereo unspecified)	FEN1 inh inconclusive, POLI inh inconclusive, POLB inh inconclusive, Pol eta inh-1 50µM | Pol eta inh-2 inconclusive
O=C(OC1CCOC1=O)c1ccc(Cl)c(S(=O)(=O)N2CCCCC2)c1 (stereo unspecified)	POLB inh inconclusive
N#C/C(=C/c1ccc(-c2ccc(C(=O)O)c(Cl)c2)o1)C(=O)NCC1CCCO1 (stereo unspecified)	POLI inh inconclusive, POLB inh inconclusive, Pol eta inh-1 10µM, Pol kappa inh-1 inconclusive | Pol eta inh-2 inconclusive
N#C/C(=C(/O)COc1ccc(Cl)cc1)c1nc2ccccc2s1	none | GALK inh confirm inconclusive | GALK redox cs inactive | HEK293 tox inactive
Cc1ccc(NC(=O)C2CCCN2S(=O)(=O)c2ccc3nc(-c4ccccc4)[nH]c3c2)cc1C (stereo unspecified)	POLI inh inconclusive (no result: WRN helicase inh)
N[C@H](Cn1ccc(=O)n(Cc2ccccc2C(=O)O)c1=O)C(=O)O	none (no result: FEN1 inh, POLI inh, WRN helicase inh, POLB inh, Pol eta inh-1)
CN(C)c1ncc2nc(-c3ccc(F)cc3)c(=O)n(CCC#N)c2n1	none (no result: FEN1 inh, POLI inh, WRN helicase inh, POLB inh, Pol eta inh-1)
C[C@@H]1[C@H](c2ccccc2)OCCS(=O)(=O)N1Cc1ccccc1F	none (no result: WRN helicase inh, POLB inh, Pol eta inh-1)
CCOc1ccc(CNC(=O)C2CCN(S(=O)(=O)c3cn(C)cn3)CC2)cc1	none (no result: WRN helicase inh)
CC[C@H](C)[C@H](N)C(=O)N[C@@H](CCCNC(=N)N)C(=O)N[C@@H](CCC(N)=O)C(=O)NCC(=O)N1CCC[C@H]1C(=O)N[C@@H](CCCCN)C(=O)N[C@@H](CCC(=O)O)C(=O)N1CCC[C@H]1C(=O)N[C@@H](Cc1ccccc1)C(=O)N[C@@H](CCCNC(=N)N)C(=O)N[C@@H](CC(=O)O)C(=O)N[C@@H](Cc1ccc(O)cc1)C(=O)N[C@H](C(=O)N[C@@H](CC(=O)O)C(=O)N[C@@H](CCCNC(=N)N)C(=O)N[C@@H](Cc1ccccc1)C(=O)N[C@@H](Cc1ccc(O)cc1)C(=O)N[C@@H](CCCCN)C(=O)N[C@H](C(=O)N[C@@H](CC(C)C)C(=O)O)[C@@H](C)O)C(C)C	none (no result: FEN1 inh, POLI inh, WRN helicase inh, POLB inh, Pol eta inh-1)
Cc1nnc(SCC2=C(C(=O)O)N3C(=O)C(NC(=O)Cn4nc(C(F)F)c(Cl)c4C)C3SC2)s1 (stereo unspecified)	WRN helicase inh inconclusive, POLB inh 25µM, Pol eta inh-1 20µM, Pol kappa inh-1 50µM | Pol eta inh-2 76
Cc1ccc(C(=O)O)cc1-n1c(C)cc(C=O)c1C	POLI inh 28µM, POLB inh 18µM, Pol eta inh-1 20µM, Pol kappa inh-1 inconclusive | Pol eta inh-2 60
O=[N+]([O-])c1ccc(C=NNc2ccc(S(=O)(=O)O)cc2)cc1	POLI inh inconclusive, Pol eta inh-1 22µM (no result: POLB inh) | Pol eta inh-2 48
O=C(c1ccncc1)N1CCC[C@@]2(CCN(c3cccc(-c4ccccc4)c3)C2)C1	none (no result: FEN1 inh, POLI inh, WRN helicase inh, POLB inh, Pol eta inh-1)
CCOC(=O)c1[nH]c2ccc(C)cc2c1NC(=O)CN1CCCCC1	none
CC(C)(C)n1ncc2c(=O)n(Cc3c(Cl)cccc3Cl)cnc21	none (no result: WRN helicase inh, POLB inh, Pol eta inh-1)
COc1cc(C2CC(=O)Oc3c2c(=O)n(C)c2ccccc32)ccc1O (stereo unspecified)	FEN1 inh inconclusive, POLI inh inconclusive, POLB inh inconclusive, Pol eta inh-1 35µM, Pol kappa inh-1 inconclusive | Pol kappa inh-2 47 | Pol eta inh-2 inconclusive
CCOC(=O)C1=C(CS(=O)(=O)c2ccc(F)cc2)NC(=O)NC1c1cc(OC)c(O)c(OC)c1 (stereo unspecified)	none
C=C1C=C(C(F)F)n2ncc(C(=O)NCc3ccccc3)c2N1	none (no result: WRN helicase inh, POLB inh, Pol eta inh-1)
O=C1CC[C@@H](C(=O)N[C@@H](Cc2cnc[nH]2)C(=O)N[C@@H](Cc2c[nH]c3ccccc23)C(=O)N[C@@H](CO)C(=O)N[C@@H](Cc2ccc(O)cc2)C(=O)O)N1	none (no result: FEN1 inh, POLI inh, WRN helicase inh, POLB inh, Pol eta inh-1)
COc1cccc(-c2nn(-c3ccccc3)cc2C(=O)OCC(=O)Nc2ncc(Cl)cc2Cl)c1	none
CN(C)S(=O)(=O)c1cccc(NC(=O)COC(=O)/C=C/c2ccco2)c1	POLB inh 32µM, Pol eta inh-1 inconclusive | Pol eta inh-2 inconclusive
COc1ccccc1NC(=O)C(=N\O)/C(C)=N/O	POLI inh inconclusive, POLB inh 45µM, Pol eta inh-1 14µM, Pol kappa inh-1 inconclusive | Pol eta inh-2 85
CN=c1scc(-c2cccs2)n1/N=C/c1ccc(O)c(O)c1O	FEN1 inh 35µM, POLI inh inconclusive, WRN helicase inh inconclusive, POLB inh 2.8µM, Pol eta inh-1 inconclusive, Pol kappa inh-1 inconclusive | Pol eta inh-2 76
Cc1ccc(NC(=O)Nc2cn(CC(C)C)c(=O)c3ccccc23)cc1N(C)C	none (no result: WRN helicase inh)
CCOc1ccccc1NC(=O)CCS(=O)(=O)c1ccc(Br)cc1	POLI inh 18µM, WRN helicase inh 50µM, POLB inh 10µM, Pol eta inh-1 18µM, Pol kappa inh-1 inconclusive | Pol eta inh-2 24
O=[N+]([O-])c1cc(Br)cc(C=Nc2ccc3c(c2)OCO3)c1O	FEN1 inh inconclusive, POLI inh inconclusive, POLB inh 25µM, Pol eta inh-1 79µM, Pol kappa inh-1 inconclusive | Pol eta inh-2 76
Cc1[nH]nc2c1C(c1ccc(-c3ccc(Cl)cc3)o1)C(C#N)=C(N)O2 (stereo unspecified)	WRN helicase inh inconclusive, Pol eta inh-1 inconclusive
CC(C(=O)NC1C(=O)N2C(C(=O)O)=C(CSc3nnnn3C)CSC12)n1cc(Br)cn1 (stereo unspecified)	POLI inh inconclusive, POLB inh 18µM, Pol eta inh-1 32µM, Pol kappa inh-1 inconclusive | Pol eta inh-2 inconclusive
COc1ccc(C(=O)Nc2cccc(-c3nc4cccnc4s3)c2C)c(OC)c1	POLI inh 79µM, Pol kappa inh-1 inconclusive (no result: WRN helicase inh) | Pol kappa inh-2 47
O=C(Cc1ccc(F)cc1)NO	none (no result: WRN helicase inh, POLB inh, Pol eta inh-1)
O=C(CCN1CCCCC1)c1ccc2c(c1)OCCO2	POLI inh inconclusive
CC(=O)OCC1=C(C(=O)O)N2C(=O)C(NC(=O)Cn3nc(C(F)F)c(Cl)c3C)C2SC1 (stereo unspecified)	POLI inh inconclusive, POLB inh 28µM, Pol eta inh-1 20µM, Pol kappa inh-1 50µM | Pol eta inh-2 60
CCCCOc1ccc(CNC(=O)CCCN2C(=O)CSc3c2c(C)nn3-c2ccccc2)cc1	POLI inh inconclusive (no result: WRN helicase inh)
CC1=NOC(=O)/C1=C\c1ccc(-c2ccc(Br)cc2)o1	FEN1 inh inconclusive, POLI inh inconclusive, WRN helicase inh inconclusive, POLB inh 32µM, Pol eta inh-1 20µM | Pol eta inh-2 85
